{
  "source": "PubChem BioAssay (Tox21)",
  "note": "Results filed as inconclusive are left out. Unmarked numbers belong to inactive results. Active and inactive are the calls of the source. Calls come from the whole dose curve; as a rule, active = well fitted activation curve with a large enough effect in the repeat runs; inconclusive = weak or mixed curves; inactive = flat fitted curve, though single readings scatter.",
  "data": [
    {"assay": "A CellTox Green Cytotoxicity Assay to monitor cytotoxicity in HEK293 cells - 32 hour (AID 1224881); note: nearly all actives have a fitted effect of over 40% in size; note: potency is the fitted concentration of half-maximal effect; for cytotoxicity increase: % is set by controls: 0 for no effect and ±100 for the full control effect", "details": "CellTox Green fluorescence; series mostly up to 76.8 µM; cytotoxicity increase: at the top concentration", "source_text": "National Center for Advancing Translational Sciences [NCATS]\nNIH Chemical Genomics Center [NCGC]\nU.S. Environmental Protection Agency [EPA]\nNational Institutes of Environmental Health Sciences [NIEHS]\nNational Toxicology Program [NTP]\nCell-based models are critical for drug discovery. Determining the natural cytotoxic effects resulting from test compounds is an essential research activity. A CellTox Green Cytotoxicity Assay to monitor cytotoxicity in real time of continues cell culture during 40 hours of the compound treatment was used to screen Tox21 10K library compounds in Hek293 cells. CellTox Green Cytotoxicity Assay is a nonlytic, homogeneous, biofluorescent method to measure cytotoxicity in cell culture after experimental manipulation. The assay system uses a proprietary asymmetric cyanine dye that is excluded from viable cells but preferentially stains the dead cell's DNA. […] Viable cells produce no appreciable increases in fluorescence. Therefore, the fluorescence signal produced by the binding interaction with dead cell DNA is proportional to cytotoxicity.\nThe mixture of Hek293 cell suspension and reagents were dispensed at 600cells/6 ul/well in 1536-well tissue culture treated black solid bottom plates using a Multidrop dispenser. After the assay plates were incubated at a 37 C/5% CO2 incubator for 5 hours, 23 nL of compounds dissolved in DMSO, positive and negative controls was transferred to the assay plate by a pintool work station. The plates were incubated at 37 C for 40 hours. The fluorescence intensity were measured at 0h, 8h, 16h, 24h, 32h and 40h time points using ViewLux plate reader during compound treatment.", "values": [
      {"compound": "CCCC(CC)c1ccccc1", "note": "(stereo not given)", "cytotoxicity increase": "1.96%"},
      {"compound": "CCCC(=O)OCCC(C)CCC=C(C)C", "note": "(stereo not given)", "cytotoxicity increase": "4.38%"},
      {"compound": "CCNC(=O)NCc1cccc(Cl)c1", "cytotoxicity increase": "-19% [at 35.3 µM]"},
      {"compound": "CC1=C(O)C(=O)C(C)O1", "note": "(stereo not given)", "cytotoxicity increase": "10.1%"},
      {"compound": "CC1CCc2c(N3CCC(O)CC3)c(F)cc3c(=O)c(C(=O)O)cn1c23", "note": "(stereo not given)", "cytotoxicity increase": "4.28% [at 35.3 µM]"},
      {"compound": "CC(C)NCC(O)c1ccc2ccccc2c1", "note": "(stereo not given)", "cytotoxicity increase": "13.1% [at 35.3 µM]"},
      {"compound": "Cc1ccnc(N)c1", "cytotoxicity increase": "1.53%"},
      {"compound": "C=CC(=O)CCCCC", "cytotoxicity increase": "-8.49%"},
      {"compound": "C=C(C)c1cccc(C(C)(C)N=C=O)c1", "cytotoxicity increase": "-3.74%"},
      {"compound": "O=C[O][Al]([O]C=O)[O]C=O", "cytotoxicity increase": "-1.67%"},
      {"compound": "CC1(C)[C@H]2CC[C@](C)(C2)[C@H]1O", "cytotoxicity increase": "-2.22%"},
      {"compound": "Cc1ccc(C)c([N+](=O)[O-])c1", "cytotoxicity increase": "-3.65%"},
      {"compound": "c1ccc(B(c2ccccc2)c2ccccc2)cc1", "cytotoxicity increase": "0.619%"},
      {"compound": "COc1cc(/C=C/C(N)=O)cc(OC)c1OC", "cytotoxicity increase": "0.913% [at 35.3 µM]"},
      {"compound": "Fc1ccccc1", "cytotoxicity increase": "-4.68%"},
      {"compound": "C[C@@H](O)C(=O)O", "cytotoxicity increase": "-18.2%"},
      {"compound": "O=C(O)CSCC(=O)NC1CCSC1=O", "note": "(stereo not given)", "cytotoxicity increase": "2.84% [at 35.3 µM]"},
      {"compound": "CCCC(=O)OC/C=C(\\C)CCC=C(C)C", "Potency": "49 µM (active)"},
      {"compound": "CN(C)C(C)(C)CO", "cytotoxicity increase": "-0.172%"},
      {"compound": "CCN(CC)CCN", "cytotoxicity increase": "-5.81% [at 35.3 µM]"},
      {"compound": "CC1=C(C(=O)O)N2C(=O)[C@@H](NC(=O)[C@H](N)c3ccccc3)[C@H]2SC1", "cytotoxicity increase": "2.08% [at 35.3 µM]"},
      {"compound": "CC(O)CC(C)O", "note": "(stereo not given)", "cytotoxicity increase": "21.2%"},
      {"compound": "CC(C)Nc1ccccc1", "cytotoxicity increase": "-1.79%"},
      {"compound": "OCCN1CCOCC1", "cytotoxicity increase": "3.27%"},
      {"compound": "COc1ccc2c(c1)c1c3n2CCN(C)C3=NCC1", "cytotoxicity increase": "-5.52% [at 35.3 µM]"},
      {"compound": "O=C(O)CNC(=O)CNC(=O)CNC(=O)CSC(=O)c1ccccc1", "cytotoxicity increase": "4.13% [at 35.3 µM]"},
      {"compound": "CCN1CCCC1CN", "note": "(stereo not given)", "cytotoxicity increase": "-16.9% [at 35.3 µM]"},
      {"compound": "O=C1c2ccccc2C(=O)c2cc(Cl)ccc21", "cytotoxicity increase": "-1.78% [at 6.97 µM]"},
      {"compound": "CN(C)CCN(C)CCO", "cytotoxicity increase": "-18.3%"},
      {"compound": "COC(=O)/C=C\\C(=O)O", "cytotoxicity increase": "3.88%"},
      {"compound": "N#Cc1cscn1", "cytotoxicity increase": "-13.6%"},
      {"compound": "CC(S)C(C)S", "note": "(stereo not given)", "cytotoxicity increase": "-20%"},
      {"compound": "N#CCC(=O)NN", "cytotoxicity increase": "0.249% [at 35.3 µM]"},
      {"compound": "[O]=[Mo](=[O])=[O]", "cytotoxicity increase": "-39.2% [at 15.8 µM]"},
      {"compound": "Nc1nnnn1-c1ccccc1", "cytotoxicity increase": "-3.39% [at 35.3 µM]"},
      {"compound": "Cn1c(=O)c2c(ncn2CCO)n(C)c1=O", "cytotoxicity increase": "-3.41% [at 35.3 µM]"},
      {"compound": "CCCCSCCCC", "cytotoxicity increase": "-5.65%"},
      {"compound": "C/C=C(\\C)C(C)=O", "cytotoxicity increase": "-0.111%"},
      {"compound": "O/N=C/C=N/O", "cytotoxicity increase": "-2.86%"},
      {"compound": "O=C1CCCCO1", "cytotoxicity increase": "-7.1%"}
    ]}
  ]
}
